High-throughput results (PubChem BioAssay)
esBAF inh: Bmi1 luciferase reporter increase in mESCs, primary screen, esBAF inhibitor project, mouse ES cells, Bmi1 luciferase knock-in, single point. 24 h; 100% = twice the neutral-well signal. reporter increase, % at 12.5 µM. 350,000 compounds, 2% hits. AID 602393, 2012; in the data active = activation above about 40%; inconclusive = no clear call, values can overlap the other calls;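 note: 0% = median of the plate's neutral control wells and 100% = double that signal; a rise in the Bmi1 reporter signal indicates esBAF inhibition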
AHR activator: AHR activators, primary screen, cell-based, luminescence, luciferase reporter, human | AHR-responsive luciferase reporter cells | activation, % at 5 µM | Aryl hydrocarbon receptor (Homo sapiens), P35869 | AID 2796, 2010 | 320,000 compounds, 2.5% hits; in the data active = activation above about 47%;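 note: 0% = vehicle wells and 100% = reference agonist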
Wnt act: Wnt/beta-catenin pathway activators, primary screen, cell-based, plate reader, single point. 300,000 compounds, 1.2% hits. activation, % at 9.35 µM. Wnt/beta-catenin reporter cell assay, activator; in the data active = activation above about 30%, passing the limit was not always enough; inconclusive = no clear call, values can overlap the other calls;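 note: 0% = neutral control wells and 100% = positive control wells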
FXN GAA850 act: FXN promoter activators, primary screen, cell-based, luciferase luminescence, HEK293 lucGAA850; activation, % at 6 µM; 360,000 compounds, 0.56% hits; AID 540364, 2011; HEK293 lucGAA850 FXN promoter luciferase reporter, 24 h; percent of 10 µM SAHA response;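 active = activation above the average of all compounds screened plus 3 SD, cutoff fixed separately per campaign, cut at about 7.5% in these data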;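 note: 0% = DMSO wells and 100% = 10 µM SAHA wells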
MITF act: activators of MITF-driven TRPM1 promoter reporter, primary screen, cell-based, SK-MEL-5, luciferase, single point | 300,000 compounds, 0.75% hits | activation, % at 12.5 µM | SK-MEL-5 TRPM1-promoter luciferase, 24 h; % of positive control, neutral wells = 0;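 active = mean activation of at least 80% with every replicate also reaching 80%; inconclusive = mean reaches 80% but some replicate falls short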;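 note: 0% = neutral control wells and 100% = parthenolide positive control wells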
* marks the source's active call; other numbers are inactive results. Only some compounds are listed: those with a hit (about 4.2% of all), similar ones and a draw of the others.

`COc1cccc(NC2=C(NCCO)C(=O)c3ccccc3C2=O)c1` gave esBAF inh -57, AHR activator 10, Wnt act 0, FXN GAA850 act 2 and MITF act -14.
`CCCNC(=O)Nc1ccc2c(c1)C(=O)N(C)[C@H]1CC[C@H](CC(=O)Nc3ccccc3C)O[C@@H]1CO2` gave esBAF inh -1.
Screening O=c1[nH]c2ccccc2nc1-c1cccs1 returned esBAF inh 68*, AHR activator 31, Wnt act 43* and FXN GAA850 act 2.
`CCCOC1CCCN(C(=O)c2cc(COc3c(F)cccc3F)on2)C1` (configuration not stated) gave esBAF inh 89*, AHR activator 12, Wnt act 17, FXN GAA850 act 5 and MITF act 62.
For CO[C@@H]1CN(C)C(=O)c2cc(NC(=O)C3CCCCC3)ccc2OC[C@@H](C)NC[C@@H]1C the results were esBAF inh -1.
For Cc1noc(C)c1S(=O)(=O)Nc1ccc2c(c1)C(=O)N([C@@H](C)CO)C[C@@H](C)[C@@H](CN(C)C(=O)NC(C)C)OCCCC[C@@H](C)O2 the results were esBAF inh 1.
`CCSc1nnc(NC(=O)CCn2c(=O)oc3ccccc32)s1` gave esBAF inh 6, AHR activator 30, Wnt act 17, FXN GAA850 act -1 and MITF act 1.
Cc1c(Cl)cccc1Nc1nc(NCCO)c2ccccc2n1 was read as esBAF inh 6, AHR activator 57*, Wnt act 29, FXN GAA850 act 0 and MITF act 10.
Screening O=C(Nc1ccc2c(c1)OCO2)c1ccccn1 returned esBAF inh 23, AHR activator 22, Wnt act 46*, FXN GAA850 act 5 and MITF act 58.
`C[C@@H]1CCCCO[C@@H](CN(C)C(=O)C2CCCCC2)[C@H](C)CN([C@@H](C)CO)C(=O)c2cc(NC(=O)Cc3ccccc3)ccc2O1` gave esBAF inh 15.
For CN(C)CC(=O)Nc1ccc2c(c1)[C@@H]1C[C@@H](CC(=O)NCc3cc(F)ccc3F)O[C@H](CO)[C@@H]1O2 the results were esBAF inh 0.
`O=C1CN(C(=O)OCc2ccccc2)c2ccccc2N1` gave esBAF inh 50*, AHR activator 18, Wnt act 22, FXN GAA850 act 2 and MITF act 58.
For C[C@@H]1CCCCO[C@H](CN(C)Cc2ccc(C(=O)O)cc2)[C@@H](C)CN([C@@H](C)CO)C(=O)c2cc(NC(=O)NC3CCCCC3)ccc2O1 the results were esBAF inh 1.
`OC(c1cccc(F)c1)c1ncc(-c2ccc3ccccc3c2)[nH]1` (configuration not stated) gave esBAF inh 74*, Wnt act 1 and FXN GAA850 act 5.
CC(C)c1cccc(-c2csc(C(O)c3ccco3)n2)c1 (configuration not stated) was read as esBAF inh 54*, Wnt act 16 and FXN GAA850 act 5.
Screening COc1ccc(C(=O)Nc2cccc3nc(C)ccc23)c(OC)c1 returned esBAF inh 1, AHR activator 72*, Wnt act 0, FXN GAA850 act 0 and MITF act 11.
`CC(=Nc1cccc(O)c1)c1sc2ccccc2c1O` gave esBAF inh 82*, AHR activator 1, Wnt act 20, FXN GAA850 act 3 and MITF act 55.
`S=c1nc(-c2ccccc2)oc2c1CCCC2` gave AHR activator 12, Wnt act 74*, FXN GAA850 act 4 and MITF act 56.
For C(=C\n1nnc2ccccc21)/c1ccccn1 the results were esBAF inh -13, AHR activator 44, Wnt act 34*, FXN GAA850 act 2 and MITF act 42.
Screening COc1cccc(OC)c1C(=O)Nc1sc2c(c1C#N)CCC2 returned esBAF inh -8, AHR activator 54*, Wnt act 0, FXN GAA850 act 0 and MITF act 6.
For CCCC12CN3CCN(CC(C3)/C1=N\NC(=O)c1ccccc1N)C2 the results were AHR activator 33, Wnt act 37*, FXN GAA850 act 2 and MITF act -4.
For CN1CCC(=O)N([C@H](CSc2ccccc2)c2ccccc2)CC1 the results were esBAF inh 17, AHR activator 8, Wnt act 4, FXN GAA850 act 3 and MITF act 21.
`CNC[C@H]1Oc2ccc(NC(=O)Cc3cn(C)c4ccccc34)cc2C(=O)N([C@H](C)CO)C[C@@H]1C` gave esBAF inh -4.
For c1ccc(CNc2ncnc3c2ncn3C2CCCCO2)cc1 (configuration not stated) the results were esBAF inh 46*, AHR activator 16, Wnt act 19, FXN GAA850 act 3 and MITF act 68.
`CCOCC(=O)Nc1cc(C(=O)Nc2cccc(C)c2C)ccc1Cl` gave esBAF inh 2, AHR activator 0, Wnt act 2, FXN GAA850 act 0 and MITF act 13.
For COc1ccc(S(=O)(=O)N(C)C[C@@H]2Oc3ccc(NC(=O)Nc4ccc5c(c4)OCO5)cc3CC(=O)N([C@@H](C)CO)C[C@H]2C)cc1 the results were esBAF inh 3.
COc1ccc(NC(=O)N[C@H]2CC[C@H](CCNC(=O)c3ccccc3F)O[C@@H]2CO)cc1 was read as esBAF inh -2.
`Clc1cccc(-c2cc3nc4c(c(NCc5ccco5)n3n2)CCCC4)c1` gave esBAF inh 44*, AHR activator 28, FXN GAA850 act 7 and MITF act 53.
`O=C(C[C@@H]1C[C@@H]2c3cc(NC(=O)Cc4ccncc4)ccc3O[C@@H]2[C@@H](CO)O1)NCCN1CCCCC1` gave esBAF inh -3.
For FC(F)(F)c1ccccc1Cc1c(-c2cccc(Cl)c2)nc2ccc(Cl)cn12 the results were esBAF inh 56* and Wnt act 18.
Screening Cc1ccc2c(c1)=N/C(=N\c1[nH]c(O)c3ccccc13)N=2 returned esBAF inh -84, Wnt act 5 and FXN GAA850 act 1.
Screening O=C(c1ccccc1)N1C[C@H]2[C@@H](c3ccccc31)[C@H](CO)N2C(=O)Nc1ccccc1Cl returned esBAF inh -3.
COc1ccc(S(=O)(=O)N[C@@H]2CC[C@@H](CC(=O)N3CCC(Cc4ccccc4)CC3)O[C@H]2CO)cc1 was read as esBAF inh 12.
Screening CC(C)CC#Cc1cnc2c(c1)C(=O)N([C@@H](C)CO)C[C@H](C)[C@@H](CN(C)Cc1ccccc1F)O2 returned esBAF inh -1.
Screening C[C@H](CO)N1C[C@H](C)[C@@H](CN(C)C(=O)Nc2ccc(C(F)(F)F)cc2)Oc2ccc(NC(=O)CCCCCC(=O)Nc3ccccc3N)cc2CC1=O returned esBAF inh 6.
